The list is not random: actives were taken first. Their share in the collection is about 16%.
DT40 TDP1 no CPT – qHTS for Inhibitors of human tyrosyl-DNA phosphodiesterase 1 (TDP1): qHTS in cells in absence of CPT | AID 686978, 2013 | DT40 Tdp1-/- hTDP1 cells, no CPT, ATP luminescence, 48 h | Potency, µM (titrated, usually from 46.2 µM), without a hit: at the highest dose activity change, negative = growth inhibition, actives largely listed as inhibitors | hit rate 15% among 420,000; note: potency is the fitted concentration of half-maximal effect; % is set by controls: 0 for no effect and ±100 for the full control effect; nearly all actives have a fitted effect of over 55% in size
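No-CPT arm: Tdp1-/-;hTDP1 DT40 cells (400/well) plus compounds, incubated ≥48 hr at 37 °C. Readout CellTiter-Glo luminescence.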
TDP1 block – qHTS Assay for Inhibitors of Tyrosyl-DNA Phosphodiesterase (TDP1). Tyrosyl-DNA phosphodiesterase 1 (Homo sapiens), Q9NUW8. recombinant TDP1, AlphaScreen DNA substrate cleavage. Potency, µM (doses to about 130 µM), for inactives: top-dose activity change, negative = inhibition, usual class: inhibitors. hit rate 0.28% among 350,000. AID 485290, 2010; note: potency is the fitted concentration of half-maximal effect; % is set by controls: 0 for no effect and ±100 for the full control effect; nearly all actives have a fitted effect of over 40% in size
Target sequence (Q9NUW8 whole entry, looked up): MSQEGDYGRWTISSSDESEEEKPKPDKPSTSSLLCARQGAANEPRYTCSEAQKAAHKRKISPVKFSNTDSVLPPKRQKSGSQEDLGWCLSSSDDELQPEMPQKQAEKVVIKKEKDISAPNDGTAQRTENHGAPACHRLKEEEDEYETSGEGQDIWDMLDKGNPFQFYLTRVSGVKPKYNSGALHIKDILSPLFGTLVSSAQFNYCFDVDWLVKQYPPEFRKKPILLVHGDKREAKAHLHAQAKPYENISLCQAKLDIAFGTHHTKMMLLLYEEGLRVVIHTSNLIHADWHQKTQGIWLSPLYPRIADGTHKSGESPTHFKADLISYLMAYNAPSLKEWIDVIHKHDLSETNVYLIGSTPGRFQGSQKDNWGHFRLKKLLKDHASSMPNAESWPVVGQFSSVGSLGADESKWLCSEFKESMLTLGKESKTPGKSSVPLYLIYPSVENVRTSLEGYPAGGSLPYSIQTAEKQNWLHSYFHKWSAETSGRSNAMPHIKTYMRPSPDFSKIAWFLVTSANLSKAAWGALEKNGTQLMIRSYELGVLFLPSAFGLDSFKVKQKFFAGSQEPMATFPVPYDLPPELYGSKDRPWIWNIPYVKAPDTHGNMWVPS
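E. coli-derived human Tdp1, 1 nM final. Cpd preinc 15 min RT; substrate 15 nM final, 5 min RT; AS bead mix 10 ug/ml final, 10 min RT. Signal loss = tyrosine-FITC cleavage. No-enzyme wells = max signal.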
DT40 TDP1 CPT – qHTS for Inhibitors of human tyrosyl-DNA phosphodiesterase 1 (TDP1): qHTS in cells in presence of CPT. hit rate 12% among 420,000. Potency, µM (series often up to 46.2 µM), inactives show top-dose activity change, negative = growth inhibition, usual class: inhibitors. chicken DT40 Tdp1-/-;hTDP1 cells + 20 nM CPT, ATP luminescence, 48 h. AID 686979, 2013; note: potency is the fitted concentration of half-maximal effect; % is set by controls: 0 for no effect and ±100 for the full control effect; nearly all actives have a fitted effect of over 55% in size
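Chicken DT40 Tdp1-/- cells complemented with human TDP1, 400 cells/well, exposed to compounds plus 20 nM camptothecin for at least 48 h at 37 C; viability read as ATP content by CellTiter-Glo luminescence.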
uPA surface inh – qHTS for Inhibitors of Cell Surface uPA Generation; hit rate 0.31% among 330,000; cell surface uPA generation assay, qHTS; Potency, µM (highest dose often 38.3 µM), for the others: at the highest dose activity change, negative = inhibition, most hits filed as inhibitors; AID 540303, 2011; active = well fitted inhibition curve with a large enough effect; inconclusive = small, poorly fitted or top-dose-only effect; inactive = no such curve, though single readings can be large or run the other way; tested in mouse RAW 264.7 cells; note: potency is the fitted concentration of half-maximal effect; % is set by controls: 0 for no effect and ±100 for the full control effect; nearly all actives have a fitted effect of over 55% in size
miR-21 reporter – qHTS Assay for Modulators of miRNAs and/orActivators of miR-21 | Potency, µM (titrated, usually from 38.3 µM), inactives show at the highest dose activity change, positive = activation, most hits filed as activators | HeLa miR-21 FLuc reporter, luciferase, 48 h | 340,000 tested, under 10 active | AID 2288, 2010;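 note: % of control where 0% means no effect; miR-21 action dims this reporter so a rising signal means less miR-21 action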
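Compounds were titrated across several concentrations (up to approximately 40 uM) and incubated 48 hours with HeLa miR-21-FLuc reporter cells (miR-21 target sequence downstream of FLuc, endogenous miR-21). Readout was firefly luciferase luminescence after lytic detection reagent.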
* marks the source's active call; other numbers are inactive results; ? = inconclusive; / = not tested or not shown. Unless noted, calls come from the whole dose curve; as a rule, active = well fitted curve in the direction sought with a large enough effect; inconclusive = small, poorly fitted or top-dose-only effect, or another doubt; inactive = no such curve, though single readings can be large; an effect the other way counts as inactive or inconclusive.

SMILES | DT40 TDP1 no CPT | TDP1 block | DT40 TDP1 CPT | uPA surface inh | miR-21 reporter
CCCOc1ccc(CNC(=S)Nc2ccccc2)cc1Cl | 16µM* | / | ? | 2% | -1%
CCc1ccc(OCC2c3cc(OC)c(OC)cc3CCN2C(=O)COc2ccccc2)cc1 (stereo not given) | 16µM* | 8% | ? | / | 12%
CCN(CC)CCOC(=O)c1ccc(NC(=O)c2nn(C)c3c2COc2ccccc2-3)cc1 | 3.3µM* | 6% | 4.1µM* | / | -3%
Cc1ccc2cc(CN(C(=O)c3cccs3)c3ccccc3)c(=O)[nH]c2c1 | ? | 4% | ? | -1% | -6%
CC(=O)Nc1ccc(Nc2nc(-c3sc(NC(C)=O)nc3C)cs2)cc1 | 13µM* | / | 16µM* | -10% | 28%
Cc1ccc(-n2ncc3c(NCC(C)C)ncnc32)c(C)c1 | ? | 3% | 23µM* | / | 8%
Cc1ccc(-n2[nH]c(C)c(C=Nc3ccc4[nH]c(=O)[nH]c4c3)c2=O)cc1 | 16µM* | 2% | 16µM* | -8% | -13%
O=C(Nc1nnc(S(=O)(=O)N2CCOCC2)s1)c1ccc(F)cc1 | -4% | 5% | 11% | 0% | -16%
CCOC(=O)c1c(C)[nH]c(CCC(=O)NCc2ccc(N(C)C)cc2)c1C | 18µM* | 3% | ? | / | 20%
CCOc1ccc(C(=O)Nc2ccccc2C#N)cc1[N+](=O)[O-] | ? | 3% | 16µM* | -2% | 1%
CC(C)(C)c1ccc(/C=N/NC(=S)NCc2ccccc2)cc1 | ? | 4% | ? | -5% | -6%
Nc1ccc(N2CCN(C(=O)c3ccco3)CC2)cc1 | 18µM* | 7% | 16µM* | / | -12%
COc1ccc(-c2cc(-c3nc4ccccn4c3NCc3ccccc3)ccc2OC)cc1 | ? | 6% | ? | 5.6µM* | /
CC(C)C(=O)NC(CC(=O)O)c1ccccc1 (stereo not given) | 5% | 1% | -1% | 3% | 2%
COCCCN(C(=O)CCSc1ccc(F)cc1)c1c(N)n(Cc2ccccc2)c(=O)[nH]c1=O | 12% | / | ? | 6% | /
CCOC(=O)c1ccc(S(=O)(=O)N2CCN(CC(O)COc3ccc(C#N)cc3)CC2)cc1 (stereo not given) | 18µM* | / | ? | 2% | 4%
CCOc1ccccc1Nc1nc2ccccc2nc1NS(=O)(=O)c1ccc(Cl)cc1 | 5.2µM* | / | ? | / | -1%
COc1ccc(CCNC(=O)c2ccc(CSc3ccccc3)o2)cc1 | -15% | 5% | -9% | 2% | 7%
c1ccc(OCCOCCN2CCOCC2)cc1 | -5% | 2% | -34% | 3% | -1%
COC(=O)CN(C)C(=O)c1ccc(OC2CCN(S(=O)(=O)N(C)C)CC2)cc1 | -2% | / | -1% | 0% | -18%
Clc1ccc(-c2ccc(CNCCSc3nnnn3-c3ccccc3)o2)cc1 | -25% | 9% | ? | / | 9%
CCOC(=O)N1CCC(NC(=O)c2cc(C(=O)NCc3ccc(F)cc3)ccc2CO)CC1 | 12µM* | 0% | ? | 7% | 4%
O=S(=O)(CCc1ccccc1)c1nc2ccccc2s1 | / | 3% | / | / | /
COc1ccc(NC(=O)C2CCN(c3nc4ccccc4[nH]3)CC2)cc1OC | -4% | 5% | -4% | / | 7%
CCN(C[C@H]1N[C@@](Cc2ccccc2)(C(=O)OC)[C@H]2C(=O)N(Cc3ccccc3)C(=O)[C@@H]12)S(=O)(=O)c1ccc(C(F)(F)F)cc1 | ? | 0% | ? | 16% | /
SMILES | DT40 TDP1 no CPT | TDP1 block | DT40 TDP1 CPT | uPA surface inh | miR-21 reporter
Cc1ccc2nc(Cl)c(CNCc3ccccc3)cc2c1 | ? | -6% | ? | -5% | 5%
C(=N\Nc1nc2ccccc2s1)/c1ccc2c(c1)OCO2 | ? | -3% | -20% | -3% | -55%
COc1ccc(OC)c(CCNC(=O)c2c3c(nc4ccccc24)C(=O)N(C2CCCCC2)C3)c1 | 18µM* | 10% | ? | / | ?
O=C(Nc1ccc(SC(F)F)cc1)c1cccc2nc3ccccc3nc12 | ? | 5% | -23% | 1% | 0%
Fc1ccc(-c2csc3ncnc(N4CCN(c5ccccc5)CC4)c23)cc1 | ? | -2% | ? | 10% | -1%
CC(=O)c1c(C)nn(CC(O)Cn2c3c(c4cc(C)ccc42)CCCC3=O)c1C (stereo not given) | ? | 5% | ? | 2% | -4%
O=C(N/N=C\c1ccc(-c2ccc([N+](=O)[O-])cc2)o1)c1ccc2c(c1)OCO2 | -17% | 4% | -24% | -1% | -7%
O=c1nc2s/c(=C\c3ccc(-c4ccccc4[N+](=O)[O-])o3)c(=O)n2nc1-c1ccccc1 | -7% | -3% | 2% | 4% | -7%
CCCCCOc1ccc(C(C)(O)C(CN2CCOCC2)c2ccccc2)cc1 (stereo not given) | 21µM* | / | ? | -5% | 6%
O=C(Nc1ccc(S(=O)(=O)N(Cc2ccccc2)c2ccccc2)cc1)c1ccc([N+](=O)[O-])cc1 | ? | 5% | 2.9µM* | / | -3%
CCOc1ccc(CNC(=O)c2ccc3c(c2)c(C)c(C)n3Cc2ccc(Cl)cc2)cc1 | ? | 5% | ? | / | 9%
O=C(c1ccc(CS(=O)Cc2ccccc2Cl)o1)N1CCN(c2cccc(Cl)c2)CC1 (stereo not given) | ? | 9% | ? | 0% | ?
CCn1c(CNC(=O)COc2ccc(C(C)C)cc2)nnc1SCC(=O)Nc1ccccc1C(C)C | 16µM* | 2% | 16µM* | -15% | 17%
COc1cc(C2C(C(=O)Nc3ccccc3)=C(C)Nc3nc(SCC(=O)c4ccc(C)cc4)nn32)ccc1O (stereo not given) | -5% | 1% | 0% | / | -3%
O=C(CCCN1C(=O)c2cccnc2C1=O)N1CC(=O)N(CCc2ccccc2)C(=O)C1 | -26% | 5% | -17% | 1% | -3%
COc1cc2c(cc1OC)C(C)N(C(=O)Nc1cc(C)cc(C)c1)CC2 (stereo not given) | 2.6µM* | / | 3.3µM* | ? | 20%
CCN(CC)c1ccc(NC(=O)CCc2nc3cccnc3n2Cc2cccs2)c(C)c1 | ? | 4% | ? | / | -2%
COC(=O)c1sc(N)c(C(=O)OC)c1CSc1nc2sc3c(c2c(=O)n1C)CCC3 | 26µM* | 2% | ? | 1% | -9%
Nc1nc(Cl)nc2c1ncn2[C@@H]1O[C@H](CO)[C@@H](O)[C@@H]1F | 0.0021µM* | / | 0.0021µM* | / | /
Cc1nc(-c2ccccc2)sc1-c1ccc(SCC(=O)Nc2ccccc2)nn1 | 23µM* | 0% | ? | / | -19%
O=C(NC1CC1(c1ccccc1)c1ccccc1)c1ccccc1 (stereo not given) | -27% | / | -3% | 5% | /
O=C(NC1CC1)c1cccc2c1C(=O)c1ccc(N3CCC(Cc4ccccc4)CC3)cc1S2(=O)=O | 13µM* | 2% | 23µM* | ? | /
CN(C)/C=C1/NC(=S)NC1=O | -7% | 2% | -14% | 5% | -2%

Screening data: PubChem BioAssay, National Center for Advancing Translational Sciences (NCATS)
